Consider 21 compounds from PubChem BioAssay (NCI).

Experiment [1] can be described thus: NCI Yeast Anticancer Drug Screen. Data for the rad50 strain (AID 155).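 Also: 0% = growth of vehicle-only cultures of the same strain.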 The settings on record: S. cerevisiae rad50 strain growth inhibition; at 50.0 µM; hits give high values. In short, it runs like this:
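Vehicle-treated cultures provide the reference for the growth inhibition reported for compound-exposed, repair-deficient yeast.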

Experiment [2] in a line: NCI Yeast Anticancer Drug Screen. Data for the mec2-1 strain (AID 157). The settings on record: S. cerevisiae mec2-1 strain, at 50.0 µM, hits give high values. A digest of the protocol: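 Strain: mec2-1 (DNA repair/cell cycle alteration). Compound exposure, then growth measured; inhibition expressed relative to vehicle.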
Experiment [3] can be described thus: NCI Yeast Anticancer Drug Screen. Data for the sgs1 mgt1 strain (AID 161).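 Also: 0% = growth of cultures given vehicle only.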 Conditions: S. cerevisiae sgs1 mgt1 strain, at 50.0 µM, hits give high values. In short, it runs like this: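 Inhibition of yeast growth, normalised to vehicle-treated controls, is reported for a strain bearing genetic alterations in DNA damage repair.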
A short description of experiment [4]: NCI Yeast Anticancer Drug Screen. Data for the cln2 rad14 strain (AID 165).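 Also: 0% = growth equal to vehicle treated cultures.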 Conditions: S. cerevisiae cln2 rad14 strain, at 50.0 µM, hits give high values. In short, it runs like this: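 Compounds are applied to the cln2 rad14 yeast strain, and growth is then compared with that of vehicle-treated cultures to give inhibition.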
Experiment [5] can be described thus: NCI Yeast Anticancer Drug Screen. Data for the bub3 strain (AID 167). Conditions: S. cerevisiae bub3 mutant strain, at 50.0 µM, hits give high values. In short, it runs like this:
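Mutant yeast screening strain plus compound; vehicle-treated cultures serve as the 0% inhibition reference.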

Experiment [6] is described as follows: NCI Yeast Anticancer Drug Screen. Data for the mlh1 rad18 strain (AID 175). Conditions: S. cerevisiae mlh1 rad18 strain growth inhibition; at 50.0 µM; hits give high values. A digest of the protocol: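 Read-out is yeast growth inhibition, calculated against vehicle-only controls. The compound was applied to a strain engineered with DNA damage repair alterations.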

Compounds without any hit were thinned out: in the full panel of roughly 79,000, 15% have a hit. Unmarked numbers belong to inactive results. The source made the active and inactive calls. Rule as the data show it: active = growth inhibition above about 70%; inactive = the rest.

In the case of `CCOC(=O)CC(C(=O)OCC)C(C(=O)OCC)C(=O)OCC` (stereo unspecified), the growth inhibition is 41.9% in experiment [1]; -4.1% in experiment [2]; 19.6% in experiment [3]; 3.4% in experiment [4]; 29.8% in experiment [5]; 13.6% in experiment [6].
In the case of `Cc1cc(OC(C)C)cc(C)c1C(=O)OCC(C)CN1CCCC1` (stereo unspecified), the growth inhibition in experiment [1] was 1.9%; in experiment [2], -16.8%; in experiment [3], 5.4%; in experiment [4] it was -15.1%; in experiment [5], -8.5%; in experiment [6] it was -18.2%.
On to `C/C(CC(=O)Nc1ccccc1[N+](=O)[O-])=N\NC(N)=O`, for which the growth inhibition in experiment [1] is 14.1%; in experiment [2] it was -15.8%; in experiment [3], -18.1%; in experiment [4], 27.4%; in experiment [5] it was -23.1%; in experiment [6], -2.9%.
Take `CCCCn1cccc1`: the growth inhibition is 33.2% in experiment [1]; 10.2% in experiment [2]; 9.3% in experiment [3]; 15% in experiment [4]; 26.8% in experiment [5]; 26.4% in experiment [6].
In the case of `CCOC(=O)CCCCCCCCCCCCCCCCC(=O)OCC`, the growth inhibition in experiment [1] was 30.9%; in experiment [2], -31.9%; in experiment [3], -14.2%; in experiment [4] it was 19.5%; in experiment [5] it was 7.75%; in experiment [6], 8.9%.
Turning to `CC1(C(=O)O)CCC2(C)CCC3(C)C(=CC(=O)C4C5(C)CCC(OC6OC(C(=O)O)C(O)C(O)C6OC6OC(C(=O)O)C(O)C(O)C6O)C(C)(C)C5CCC43C)C2C1` (stereo unspecified), the growth inhibition in experiment [1] was 13.6%; in experiment [2] it was 3.95%; in experiment [3], -2.25%; in experiment [4] it was 24.8%; in experiment [5], 15.8%; in experiment [6], 19.2%.
With `COc1ccc2c(c1)CCC1C2CCC2(C)C(=O)C(n3cnc4c(SC)ncnc43)CC12` (stereo unspecified), the growth inhibition in experiment [1] was 42.3%; in experiment [2], 19.6%; in experiment [3], 58.4%; in experiment [4], 29.1%; in experiment [5], 25.2%; in experiment [6], 46.9%.
As to `COc1ccc(CN2C(=O)C(=O)N(C)C2=O)c2ccccc12`, the growth inhibition in experiment [1] is 36.9%; in experiment [2], 4.65%; in experiment [3] it was 13.8%; in experiment [4] it was 18.1%; in experiment [5] it was 18.5%; in experiment [6], 23.6%.
As for `CCOC(=O)c1ccc(NCCCc2c(C)nc(N)[nH]c2=O)cc1`, the growth inhibition in experiment [1] was 5.25%; in experiment [2] it was 9.5%; in experiment [3], -9.15%; in experiment [4], -10.3%; in experiment [5], 34.6%; in experiment [6], -2.85%.
With `O=CNc1ncccn1`, the growth inhibition was -6.95% in experiment [1]; 1.3% in experiment [2]; 7.25% in experiment [3]; -2.05% in experiment [4]; -2.2% in experiment [5]; -7.75% in experiment [6].
As to `O=C(OCC(OC(=O)c1ccccc1)C1CC(C(O)C2CCCCC2)C(=O)O1)c1ccccc1` (stereo unspecified), the growth inhibition in experiment [1] was 5.25%; in experiment [2], 22.1%; in experiment [3], 45.9%; in experiment [4] it was 10.2%; in experiment [5] it was 22.2%; in experiment [6], 30.6%.
`N#C[C@H]1CC2C=CC1C2` (stereo partly specified): the growth inhibition in experiment [1] is 12.2%; in experiment [2], -20%; in experiment [3], 0.7%; in experiment [4] it was 8.2%; in experiment [5], 0.8%; in experiment [6] it was 15.7%.
`O=C(O)c1ccc(/C=N/NC(=S)Nc2cccc3cccnc23)cc1`: the growth inhibition was 22.1% in experiment [1]; 7.4% in experiment [2]; 6.6% in experiment [3]; 16.4% in experiment [4]; 10.2% in experiment [5]; -17.1% in experiment [6].
For the compound `CC1(C)CC(O)(Cc2ccccc2)C(O)c2ccccc21` (stereo unspecified), the growth inhibition in experiment [1] is 45.5%; in experiment [2], 32.1%; in experiment [3], 31.6%; in experiment [4], 54.5%; in experiment [5], 26.1%; in experiment [6] it was 74.2% (active).
In the case of `COc1ccc(C#CC(O)C(F)(F)F)cc1` (stereo unspecified), the growth inhibition in experiment [1] was -7.9%; in experiment [2], -20.4%; in experiment [3] it was -8.35%; in experiment [4], -18.4%; in experiment [5] it was -46%; in experiment [6], -11.5%.
For the compound `CNC(=S)n1ncnc1N`, the growth inhibition in experiment [1] is 11%; in experiment [2], -5.95%; in experiment [3] it was -2.9%; in experiment [4] it was -17.8%; in experiment [5] it was -3.75%; in experiment [6] it was 8.25%.
Take `COC(=O)/C(C#N)=C(/NCc1ccccc1)Nc1ccccc1`: the growth inhibition in experiment [1] is 20.8%; in experiment [2], -13.1%; in experiment [3], -8.2%; in experiment [4], 11.4%; in experiment [5], 43.6%; in experiment [6] it was 21.4%.
For the compound `CN1C/C(=C\C=C\c2ccccc2)C(=O)/C(=C/C=C/c2ccccc2)C1`, the growth inhibition in experiment [1] is 66.7%; in experiment [2] it was 16.9%; in experiment [3], 14.8%; in experiment [4] it was 11.8%; in experiment [5], 11.2%; in experiment [6], 0.2%.
As to `CCCCCCCCNC(C(=O)c1ccccc1)c1ccccc1` (stereo unspecified), the growth inhibition in experiment [1] was 10.1%; in experiment [2] it was 11.7%; in experiment [3], 16%; in experiment [4] it was 14%; in experiment [5] it was 14.2%; in experiment [6], 26.8%.
Take `CCOP(=O)(CCP(=O)(CCP(=O)(OCC)OCC)CCP(=O)(OCC)OCC)OCC`: the growth inhibition in experiment [1] is -8.05%; in experiment [2], 2.5%; in experiment [3] it was -8.05%; in experiment [4], -30.2%; in experiment [5], -1.55%; in experiment [6] it was -9.2%.
Turning to `CCC(=O)N1CCN(C(=O)CC)CC1`, the growth inhibition was 6.4% in experiment [1]; -2.45% in experiment [2]; -5.25% in experiment [3]; -12.8% in experiment [4]; 1.95% in experiment [5]; -2.25% in experiment [6].
